Screening results deposited in PubChem by several laboratories.
An excerpt weighted towards active compounds, which were near 3.9% of everything screened.
Vc quorum ag: quorum light induction in luxS cqsA deficient V. cholerae; V. cholerae BH1578 lux reporter, luminescence, 6 h; activation, % at 18.7 µM; 350,000 compounds, 0.16% hits; AID 588436; in the data active = activation mostly above about 9.7%, no sharp cut-off
GDH-TPI inh: inhibits GDH-TPI coupling enzymes, artifact for Mtb FBA screen | 360,000 compounds, 1.2% hits | inhibition, % at 4.8 µM | GDH-TPI coupled enzyme counterscreen, NADH absorbance | AID 588335; in the data active = inhibition above about 30%;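 also: 0% = DMSO wells and 100% = wells lacking the enzyme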
PrPC surface inh: inhibitors of human cell surface prion protein PrPC | P04156 | TR-FRET read-out | inhibition, % at 13.8 µM | 370,000 compounds, 0.43% hits | AID 720596; in the data active = inhibition above about 24%; also: 0% = median of the test wells and 100% = reference compound wells
FBA Mtb inh: inhibits M. tuberculosis FBA enzyme. P9WQA3. purified M. tuberculosis FBA, fluorescence read-out. inhibition, % at 1 µM. 360,000 compounds, 2.3% hits. AID 588726; in the data active = inhibition above about 27%;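 also: 0% = vehicle and 100% = reference inhibitor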
SARS 3CLpro inh: SARS-CoV 3CLpro protease inhibition; inhibition, % at 6 µM; P0C6X7; recombinant SARS-CoV 3CLpro, quenched FRET peptide cleavage; AID 1706; 290,000 compounds, 0.14% hits; in the data active = inhibition above about 12%
PrPC confirm: cell surface PrPC inhibition, TR-FRET confirmation. shares compounds with PrPC surface inh. cell surface PrPC level. inhibition, % at 13.8 µM. 1,500 compounds, 65% hits. AID 743200; in the data active = inhibition above about 25%
LD9 tox: counter-screen for PrPc inhibitors: cytotoxicity in LD9 cells. shares compounds with PrPC surface inh. luminescence viability. inhibition, % at 13.8 µM. 1,500 compounds, 29% hits; in the data active = inhibition above about 9.5%
Active calls of the source: *; i = inactive; x = not tested or not shown; + = active, no number.

SMILES	Vc quorum ag	GDH-TPI inh	PrPC surface inh	FBA Mtb inh	SARS 3CLpro inh	PrPC confirm	LD9 tox
O=C1[C@H]2[C@@H](c3ccccc3)N[C@]3(CCCN(Cc4ccc(Cl)cc4)C3=O)[C@H]2C(=O)N1Cc1ccccc1	-0.4	-7.1	27.5*	-1.9	x	3.4	-10.1
CN(C(=O)CSc1cc(C(=O)c2nccn2C)c2ccccc2n1)c1ccccc1	-3.6	11.3	88.5*	-1.8	-0.5	73.9*	8.0
CCCCC(=O)NC(c1ccc(N(C)C)cc1)c1ccc2cccnc2c1O (centres undefined)	i	7.9	27.4*	3.4	-0.6	24.7*	16.2*
O=C(NCCC(NS(=O)(=O)OCC(Cl)(Cl)Cl)c1ccccc1)C(F)(F)F (centres undefined)	-0.5	7.7	4.3	0.6	-5.0	x	x
O=C(CCn1nnc(-c2cccs2)n1)N1CCCCC1	x	x	6.1	x	x	x	x
CCCc1nc(SCC(=O)Nc2cc(C)on2)c2ccccc2n1	-0.1	7.0	122.9*	0.9	-2.8	120.4*	-10.4
COc1ccc(Br)cc1C(C[N+](=O)[O-])c1c(N)n(C)c(=O)n(C)c1=O (centres undefined)	i	10.2	68.0*	0.4	7.2	37.7*	33.4*
O=[N+]([O-])c1cc(-c2ccc(/C=N/n3cnnc3)o2)ccc1Cl	-0.9	23.9	-33.7	0.3	-1.9	x	x
Cc1csc(N=Cc2ccc([N+](=O)[O-])o2)n1	2.9	3.1	-4.4	-5.0	x	x	x
C=C1[C@@H](C)C2[C@H](Cc3ccccc3)NC(=O)[C@]23[C@H](OC(C)=O)/C=C/[C@@](C)(O)C(=O)[C@@H](C)C/C=C/[C@H]3[C@@H]1O (some centres undefined)	x	x	43.4*	x	x	37.8*	1.8
COc1cccc(/C=N/NC(=O)c2cc3c(OC)cccc3[nH]2)c1OC	-0.3	25.4	-6.9	2.4	-1.9	x	x
CCOC(=O)c1csc(NC(=O)c2ccc(OCC)cc2)n1	i	-2.8	29.6*	-4.8	-1.3	19.7	-1.2
CCCCNC(=O)CSc1nc(Cc2ccccc2)nc2ccccc12	i	8.5	28.5*	-0.7	0.0	38.1*	-6.2
COc1cc(C(=O)Nc2ccc(S(=O)(=O)N3CCOCC3)cc2)c([N+](=O)[O-])cc1OC	-2.0	16.1	-24.8	1.1	-6.7	x	x
CCC(=O)N1CCC1(C)C(=O)Nc1ccc(Cl)c(Cl)c1 (centres undefined)	i	7.4	-0.4	-3.5	x	x	x
CCOC(=O)C1CCN(C(=O)Nc2ccc3oc(C)nc3c2)CC1	-0.1	-13.3	-5.5	-3.3	2.4	x	x
CC(=O)Cc1nsc(NC(=O)c2ccc(-c3ccc(Cl)cc3Cl)o2)n1	i	-0.6	-4.9	2.1	4.8	x	x
Fc1ccc(-c2csc(-c3ccncc3)n2)cc1	2.2	0.6	-4.9	15.6	7.8	x	x
COc1cc(C2Nc3ccccc3C(=O)N2c2ccccc2)c(Br)cc1OCC(=O)O (centres undefined)	-0.2	3.7	26.3*	22.2	3.2	17.8	-2.9
Cc1ccc2c(Cl)c(C(=O)NCC3CCCO3)sc2c1 (centres undefined)	-0.3	13.1	24.6*	-1.6	-0.5	37.4*	1.3
Cc1ccccc1C(=O)NN1C(=O)CSC1=S	1.4	3.0	34.5*	4.8	0.4	11.1	-6.2
COc1ccc(CCN(C)C(=O)c2cc(S(=O)(=O)N3CCCCC3)ccc2Cl)cc1OC	-10.0	5.2	17.1	-1.3	x	x	x
CNC(=O)c1c(Cl)cnn1-c1ccccc1	i	6.3	-25.4	7.7	5.0	x	x
Cc1onc(-c2ccccc2Cl)c1C(=O)OCC(=O)N1CCCc2ccccc21	-0.3	1.8	30.5*	-0.8	4.2	5.7	1.6
COc1ccc(-n2c(=S)[nH]c3sc4c(c3c2=O)CCN(C)C4)cc1	x	x	x	x	-3.0	x	x
SMILES	Vc quorum ag	GDH-TPI inh	PrPC surface inh	FBA Mtb inh	SARS 3CLpro inh	PrPC confirm	LD9 tox
COC(=O)c1oc(-c2ccc(Cl)cc2)nc1C	x	-0.6	6.7	1.4	4.2	x	x
CCc1ccc(C(=O)NNc2cc(Cl)ccc2Cl)cc1	-0.4	4.1	27.9*	2.4	0.4	25.0*	5.1
COc1cc2sc3cc(NCc4ccc5c(c4)OCO5)ccc3c(=O)c2cc1OC	-0.4	20.3	39.1*	17.6	x	67.0*	3.0
COc1ccc(C(=O)N2C(=S)NC(=O)/C2=C\c2ccc(C)cc2)cc1	-0.2	24.3	-0.9	-0.9	-0.8	x	x
COc1cccc(NC(=O)C2(C)CCN2C(=O)CCc2ccc(Cl)cc2Cl)c1 (centres undefined)	-0.4	0.0	4.5	1.4	x	x	x
CC1(Cc2ccc(OC(F)(F)F)cc2)C(=O)Nc2ccc(S(=O)(=O)NC3CCCCC3)cc21 (centres undefined)	-3.0	7.1	35.6*	-3.9	x	30.4*	10.8*
CCCc1nc(SCC(=O)NC2CCCC2)c2ccccc2n1	-0.2	0.7	34.4*	-7.1	-0.7	43.1*	-11.7
COc1cc(C#Cc2c(-c3cncn3C)n(C)c3ccc(-c4ccc5[nH]ccc5c4)cc23)cc(OC)c1	1.2	12.9	27.2*	46.5*	x	16.1	14.2*
c1ccc(Nc2nc(NCc3ccco3)c3ccccc3n2)cc1	-1.1	-2.3	27.8*	4.3	-4.2	35.2*	15.4*
COC(=O)c1sc(NC(=O)C2CCCCC2C(=O)O)c(C(=O)OC)c1C (centres undefined)	i	7.0	27.4*	0.5	1.9	41.9*	-9.2
CC(=O)Nc1ccc(S(=O)(=O)N2CCCC2C(=O)Nc2ccc3c(c2)OCCO3)cc1 (centres undefined)	-0.1	-5.7	8.7	-3.4	4.5	x	x
O=C(NC1CC1)C1CCCN(C(=O)Nc2ccc(F)cc2)C1 (centres undefined)	i	-2.2	30.9*	-1.0	-1.6	15.0	-0.4
COc1ccc(Nc2nc(N3CCCC3)c3ccccc3n2)cc1	i	9.5	24.5*	1.7	-3.7	31.4*	23.8*
CCCCC(=O)NC(c1ccc(Cl)cc1)c1ccc2cccnc2c1O (centres undefined)	-0.4	4.6	28.6*	-3.2	-2.4	18.2	11.4*
CCCCn1c(=N)n(CC(=O)c2ccc(Br)s2)c2ccccc21	-0.4	12.7	36.8*	-0.8	0.6	83.3*	27.9*
Cc1cc(NC(=O)CSc2ncnc3ccccc23)no1	-0.2	9.4	36.5*	5.8	0.5	93.6*	-3.3
Cc1cc(Oc2cccnc2)ccc1NC(=O)CCc1c[nH]c2ccccc12	x	x	-1.9	x	x	x	x
Oc1ccccc1C1CC(c2cccs2)=NC(c2cccc(Br)c2)N1 (centres undefined)	-0.3	15.1	-12.4	-0.6	-1.0	x	x
O=C(NC(CO)(CO)CO)c1coc(=O)c(Br)c1	6.2	44.4*	45.8*	5.2	4.0	-4.5	-3.6
